Compound activity: PubChem BioAssay, National Center for Advancing Translational Sciences (NCATS)
p53 reactivation = restores transcriptional activity of mutant p53 | Potency, µM (titrated, usually from 92.2 µM), most hits filed as activators | AID 504706 | 320,000 compounds, 0.063% hits | H1299 p53-A138V BP100-luciferase reporter, luminescence, 24 h; note: nearly all actives have a fitted effect of over 45% in size
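H1299 (p53-null), stable ts p53-A138V + BP100-Luc; 1000 cells/well, Opti-MEM/10% FBS; cpd 4 pt, 1:5; 24 h, 37 deg C, 5% CO2; detection reagent 10 min RT; luminescence.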
S-ASM inh = blocks human secretory acid sphingomyelinase; P17405; placental ASM, HMU-PC fluorogenic substrate, 60 min; Potency, µM (titrated, usually from 57.5 µM), hits mostly inhibitors; 340,000 compounds, 0.006% hits; AID 504937
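qHTS format. ASM enzyme prepared from human placenta hydrolyses the fluorogenic substrate HMU-PC0 (9 uM final) over 60 min at 37 °C after a 10 min compound preincubation.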
hERG WT inh = blocks the wildtype human KCNH2 potassium channel; 340,000 compounds, 0.37% hits; activity change, % at 1.84 µM; U2OS, BacMam KCNH2, thallium flux FluxOr; hits give low values; AID 720551; Q12809;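 active = maximum activity change below -70%; inconclusive = maximum activity change between -70% and -50%; inactive = maximum activity change above -50%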
Target sequence (Q12809 whole entry, looked up): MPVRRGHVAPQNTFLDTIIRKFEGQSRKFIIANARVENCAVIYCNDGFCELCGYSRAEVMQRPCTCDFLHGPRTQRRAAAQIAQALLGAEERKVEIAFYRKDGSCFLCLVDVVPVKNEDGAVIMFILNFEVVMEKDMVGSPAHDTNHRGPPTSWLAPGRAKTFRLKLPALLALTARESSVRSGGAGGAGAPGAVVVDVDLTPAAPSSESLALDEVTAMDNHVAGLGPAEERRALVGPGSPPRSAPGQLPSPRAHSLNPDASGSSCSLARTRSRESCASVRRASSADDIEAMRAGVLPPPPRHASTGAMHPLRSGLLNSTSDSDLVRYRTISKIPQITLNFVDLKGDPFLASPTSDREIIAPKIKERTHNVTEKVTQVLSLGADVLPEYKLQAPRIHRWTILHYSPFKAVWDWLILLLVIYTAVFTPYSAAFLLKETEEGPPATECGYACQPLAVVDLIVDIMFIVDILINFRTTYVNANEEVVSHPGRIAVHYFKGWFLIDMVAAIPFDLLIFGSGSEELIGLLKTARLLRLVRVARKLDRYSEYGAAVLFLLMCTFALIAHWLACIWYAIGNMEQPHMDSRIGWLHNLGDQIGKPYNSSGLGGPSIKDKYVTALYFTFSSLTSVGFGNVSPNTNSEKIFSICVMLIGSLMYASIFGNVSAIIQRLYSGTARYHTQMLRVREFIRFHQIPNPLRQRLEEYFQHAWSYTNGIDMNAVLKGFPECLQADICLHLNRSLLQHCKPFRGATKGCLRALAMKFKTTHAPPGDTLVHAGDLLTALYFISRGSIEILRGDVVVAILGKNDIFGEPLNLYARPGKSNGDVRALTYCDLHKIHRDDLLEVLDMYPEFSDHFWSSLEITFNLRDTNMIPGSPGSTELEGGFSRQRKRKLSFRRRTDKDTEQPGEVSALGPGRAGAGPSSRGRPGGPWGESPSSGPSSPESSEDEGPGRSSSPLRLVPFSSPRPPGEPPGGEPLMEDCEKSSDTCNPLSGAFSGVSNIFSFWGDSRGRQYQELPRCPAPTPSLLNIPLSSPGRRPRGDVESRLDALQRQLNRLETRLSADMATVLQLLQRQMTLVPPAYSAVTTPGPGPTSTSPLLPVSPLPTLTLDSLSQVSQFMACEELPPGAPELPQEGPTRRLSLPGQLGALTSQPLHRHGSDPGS
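U2OS cells were transduced with wild-type KCNH2 virus (2.03 x 10^8 / mL) for 4 h at room temperature, then cultured overnight at 37 C. Thallium flux was read with FluxOr dye. Rate constants were normalized to DMSO controls.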
KCNH2 3.1 inh = KCNH2 3.1 (human) potassium channel inhibition. AID 720553. U2OS KCNH2 3.1, thallium flux FluxOr; hits give low values. activity change, % (tested at about 1.8 µM). 340,000 compounds, 0.95% hits;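 active = maximum activity change below -70%; inconclusive = maximum activity change from -70% to -50%; inactive = maximum activity change above -50%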;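 note: thallium influx rate constant from kinetic fluorescence after stimulation buffer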
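Measured as rate of thallium-driven FluxOr signal in transduced U2OS cells carrying the 3.1 channel, read kinetically for 2 min upon stimulation; values are rate constants scaled to DMSO control wells.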
MmCpn inh = inhibitors of Methanococcus maripaludis chaperonin TRiC (MmCpn) | Potency, µM (titrated, usually from 76.9 µM), usual class: inhibitors | purified Mm-Cpn ATPase, ADP Transcreener TR-FRET | 330,000 compounds, 0.031% hits; note: nearly all actives have a fitted effect of over 80% in size
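Inhibition of chaperonin ATP hydrolysis is measured as reduced ADP production, detected by competitive TR-FRET in which signal falls with ADP. Final enzyme 25 nM and ATP 10 uM, reacted 30 min at 37°C.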
uPA surface inh = cell surface uPA generation inhibition. cell surface uPA generation assay, qHTS. Potency, µM (doses to about 38.3 µM), usual class: inhibitors. 330,000 compounds, 0.31% hits. AID 540303; active = well fitted inhibition curve with a large enough effect; inconclusive = small, poorly fitted or top-dose-only effect; inactive = no such curve, though single readings can be large or run the other way; tested in mouse RAW 264.7 cells; note: nearly all actives have a fitted effect of over 55% in size
Hits are given with their value; 0 = inactive; ? = inconclusive; - = no result shown; [ ] = remark or other dose. A selection: hits, their analogues and other compounds. The true share with any hit is near 1.4%. Unless noted, calls come from the whole dose curve; as a rule, active = well fitted curve in the direction sought with a large enough effect; inconclusive = small, poorly fitted or top-dose-only effect, or another doubt; inactive = no such curve, though single readings can be large; an effect the other way counts as inactive or inconclusive.

SMILES | p53 reactivation | S-ASM inh | hERG WT inh | KCNH2 3.1 inh | MmCpn inh | uPA surface inh
CCOC(=O)/C(C#N)=C1/C=CN(Cc2ccccc2)C=N1 | 0 | 0 | -249 | 0 | 0 | -
CC(C)(C)OC(=O)NCCCCCc1cn([C@@H](CO)C(=O)NCCCCCCCCCCC(=O)N2CCN(C(=O)OC(C)(C)C)CC2)nn1 | 0 | 0 | 0 | 0 | 0 | 11µM
COc1cccc(C#CC2=CC(=O)CC(C)(C)C2)c1 | - | - | 0 | 0 | - | -
CN1CCN(c2ccccc2NC(=O)c2cc(Br)ccc2Cl)CC1 | 0 | 0 | 0 | -87 | 0 | 0
O=C(O)c1cccc(NS(=O)(=O)c2ccc(S(=O)(=O)N3CCOCC3)cc2)c1 | - | 0 | 0 | 0 | 0 | 0
O=C(CSc1ccccn1)N/N=C/c1cc([N+](=O)[O-])ccc1O | 0 | 0 | 0 | 0 | 0 | 3.5µM
CN(C)/C=C/C(=O)/C=C/c1ccc(Cl)cc1 | 0 | 0 | 0 | 0 | 0 | 0
O=C(Nc1ccc(Cl)c(S(=O)(=O)N2CCCC2)c1)c1cc(=O)[nH]c2ccccc12 | 0 | 0 | 0 | 0 | 0 | 0
CCC(=O)Nc1cccc(SC)c1 | 0 | 0 | 0 | -83 | 0 | 0
O=C(Nc1ccccc1Cl)c1ccc(Cl)cc1Cl | ? | 0 | 0 | -72 | 0 | 0
CC(Oc1ccc(Br)cc1)C(=O)N1CCC(C(N)=O)CC1 (stereo not given) | 0 | 0 | 0 | -71 | 0 | 0
O=C(c1cc2cc(F)ccc2[nH]1)N(Cc1cccnc1)CC1CCCN(C2CCCCC2)C1 (stereo not given) | 0 | 0 | 0 | -109 | 0 | 0
O=C(CC1CCCC1)N1CCN(S(=O)(=O)c2cccc(Br)c2)CC1 | - | - | 0 | 0 | - | -
Cc1ccc(S(=O)(=O)N2CCC(C(=O)Nc3ccc(N4CCOCC4)cc3)CC2)cc1C | 0 | 0 | 0 | 0 | 0 | 0
Clc1ccc(CN2CCN(c3ncnc4scc(-c5cccs5)c34)CC2)cc1 | 0 | 0 | 0 | -83 | 0 | 0
COC(=O)[C@H]1C[C@@]2(O)CN(S(=O)(=O)c3ccc(C)cc3)C[C@@]2(OC(=O)Nc2c(C)noc2C)C[C@H]1C(=O)OC | - | - | 0 | 0 | - | -
Cc1cccc(-c2ccc3c(c2)C2CC3CCN2Cc2ccc3c(c2)OCO3)c1 (stereo not given) | - | 0 | 0 | -76 | - | 0
O=C(Nc1ccn(-c2ccccc2)n1)c1ccc(S(=O)(=O)N2CCCCCC2)cc1 | 0 | 0 | 0 | -83.8 | 0 | 0
CCN(CC(=O)Nc1cc(Cl)ccc1C)C(=O)c1oc2ccc(OC)cc2c1C | 0 | 0 | 0 | 0 | 0 | 0
CCN(CC)S(=O)(=O)c1ccc(N2CC(C(=O)NCc3ccco3)CC2=O)cc1 (stereo not given) | - | - | 0 | 0 | - | -
CN(CC(=O)Nc1ccc(Cl)c(C(F)(F)F)c1)C(=O)CCCNC(=O)c1ccc(Cl)cc1 | ? | 0 | 0 | 0 | 0 | 8.9µM
CCOn1c(=O)c(-c2ccc(Cl)cc2)[n+]([O-])c2ccccc21 | 0 | 0 | 0 | 0 | 0 | 0
CCOc1ccc(CN2CCN(Cc3cc4ccccc4o3)CC2CCO)cc1 (stereo not given) | ? | 0 | 0 | -107 | 0 | 0
CCCCN(CCCC)C(=O)c1c[nH]c2ccc(S(=O)(=O)Nc3cccc(Cl)c3C)cc2c1=O | - | - | - | - | 0 | -
Cc1c(C(=O)N(C)C)c2cc(Cl)ccc2n1O | 0 | 0 | 0 | 0 | 0 | 0
SMILES | p53 reactivation | S-ASM inh | hERG WT inh | KCNH2 3.1 inh | MmCpn inh | uPA surface inh
COc1ccc(-c2sc3ccc(N4CCOCC4)cc3c2-c2ccc(O)cc2)cc1 | 0 | 0 | 0 | 0 | 0 | 0
Nc1nc(N)nc(Cc2ccccc2O)n1 | 0 | 0 | - | - | 0 | 0
CC1CCCN(C(=O)CN2CCC(c3nc4ccc(Cl)cc4[nH]3)CC2)C1 (stereo not given) | 0 | 0 | 0 | 0 | 0 | 0
COC(=O)c1cc(=O)n(Cc2ccc(F)cc2)c(=Nc2ccccc2)s1 | 0 | 0 | 0 | 0 | 0 | 7.1µM
Cc1ccc(CN2CCN(CC(=O)N=Nc3c(O)[nH]c4ccccc34)CC2)cc1 | 0 | 0 | ? | -72 | 0 | 0
CCCN(CC(=O)Nc1ccccc1C)C(=O)c1ccc(S(=O)(=O)N2CCC(C)CC2)cc1 | 0 | 0 | 0 | 0 | 0 | 0
Cc1cc(C)c(Cn2c(=O)[nH][nH]c2=O)cc1Cn1c(=O)[nH][nH]c1=O | - | - | 0 | 0 | - | -
